Source: PubChem BioAssay AID1159580 (chemical genetic matrix, 2015)
“And” between values parts separate entries of the source, which are not always exact repeats. Equal entries are not always repeated. The campaign covered roughly 5,500 compounds. About 2,000 (36%) were called active. Inconclusive results (about 18%) are left out. Cut-off read from the data, not from the text of the source: active = normalized growth mostly below about 0.91 (no sharp cut-off); inconclusive = no clear call, values can overlap the other calls; inactive = mostly above about 0.92. Some of the results follow.

Test: chemical genetic growth profiling, strain panel (AID 1159580);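 note: tested at 20 µM; growth read once vehicle control cultures reached saturation at 30 °C; 1 = growth at the plate median or of vehicle wells; lower values mean less growth of the strain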
Conditions: S. cerevisiae deletion strains, growth OD

Measured: normalized growth

O=c1[nH]cnc2c1ncn2C1O[C@H](CO)[C@@H](O)[C@H]1O (stereo partly drawn)
inactive: locus YAL013W, strain DEP1, stronger effect = lower value 1.01 | locus YAL021C, strain ccr4, stronger effect = lower value 0.989 | locus YAL026C, strain drs2, stronger effect = lower value 1 | locus YAL030W, strain snc1, stronger effect = lower value 0.989 | locus YBL061C, strain skt5, stronger effect = lower value 0.995 | locus YBR009C, strain hhf1, stronger effect = lower value 1.02 | locus YBR021W, strain FUR4, stronger effect = lower value 1 | locus YBR023C, strain chs3, stronger effect = lower value 0.998 | locus YBR171W, strain sec66, stronger effect = lower value 0.978 | locus YBR229C, strain ROT2, stronger effect = lower value 1 | locus YBR231C, strain swc5, stronger effect = lower value 0.974 | locus YBR279W, strain paf1, stronger effect = lower value 0.986 | locus YCL011C, strain gbp2, stronger effect = lower value 1 | locus YCL016C, strain dcc1, stronger effect = lower value 1 | locus YCL029C, strain bik1, stronger effect = lower value 1.03 | locus YCL069W, strain vba3, stronger effect = lower value 0.995 | locus YCR088W, strain abp1, stronger effect = lower value 0.981 | locus YDL005C, strain med2, stronger effect = lower value 0.987 | locus YDL035C, strain GPR1, stronger effect = lower value 1.01 | locus YDL040C, strain nat1, stronger effect = lower value 0.986 | locus YDL074C, strain BRE1, stronger effect = lower value 1.01 | locus YDL101C, strain DUN1, stronger effect = lower value 1.01 | locus YDL134C, strain PPH21, stronger effect = lower value 1 | locus YDL185W, strain tfp1, stronger effect = lower value 1.04 | locus YDL192W, strain arf1, stronger effect = lower value 1.05 | locus YDR001C, strain nth1, stronger effect = lower value 0.986 | locus YDR069C, strain doa4, stronger effect = lower value 0.975 | locus YDR101C, strain arx1, stronger effect = lower value 1.05 | locus YDR137W, strain rgp1, stronger effect = lower value 1.01 | locus YDR159W, strain sac3, stronger effect = lower value 0.968 | locus YDR162C, strain NBP2, stronger effect = lower value 1.01 | locus YDR195W, strain ref2 0.958 | locus YDR297W, strain sur2, stronger effect = lower value 0.993 | locus YDR318W, strain mcm21, stronger effect = lower value 1.01 | locus YDR334W, strain swr1, stronger effect = lower value 0.974 | locus YDR335W, strain msn5, stronger effect = lower value 0.997 | locus YDR388W, stronger effect = lower value 1.03 | locus YDR392W, strain spt3, stronger effect = lower value 0.907 | locus YDR502C, strain sam2, stronger effect = lower value 1.02 | locus YEL003W, strain gim4, stronger effect = lower value 0.991 | locus YEL037C, strain rad23, stronger effect = lower value 0.987 | locus YEL061C, strain CIN8 (second series), stronger effect = lower value 0.989 | locus YEL061C, strain CIN8, stronger effect = lower value 1 | locus YER015W, strain faa2, stronger effect = lower value 0.982 | locus YER016W, strain bim1, stronger effect = lower value 0.989 | locus YER110C, stronger effect = lower value 1.03 | locus YER111C, strain swi4, stronger effect = lower value 0.996 | locus YER155C, strain BEM2 (second series), stronger effect = lower value 0.939 | locus YER155C, strain BEM2, stronger effect = lower value 1.01 | locus YER167W, strain BCK2, stronger effect = lower value 1 | locus YFR010W, strain ubp6, stronger effect = lower value 0.983 | locus YGL078C, strain dbp3, stronger effect = lower value 1.02 | locus YGL086W, strain mad1, stronger effect = lower value 1.01 | locus YGL167C, strain pmr1, stronger effect = lower value 0.978 | locus YGL173C, strain kem1, stronger effect = lower value 0.988 | locus YGL227W, strain vid30, stronger effect = lower value 0.98 | locus YGL240W, strain doc1, stronger effect = lower value 1 | locus YGL248W, strain PDE1, stronger effect = lower value 1.01 | locus YGL253W, strain hxk2, stronger effect = lower value 0.988 | locus YGR135W, strain pre9, stronger effect = lower value 0.998 | locus YGR252W, strain gcn5, stronger effect = lower value 0.981 | locus YHR013C, strain ard1, stronger effect = lower value 0.969 | locus YHR027C, strain rpn1, stronger effect = lower value 0.997 | locus YHR030C, strain SLT2, stronger effect = lower value 1 and 0.966 | locus YHR079C, strain IRE1 (second series), stronger effect = lower value 1.03 | locus YHR079C, strain IRE1, stronger effect = lower value 0.978 | locus YHR094C, strain hxt1, stronger effect = lower value 1.02 | locus YHR129C, strain ARP1, stronger effect = lower value 1 | locus YHR142W, strain chs7, stronger effect = lower value 1.02 | locus YHR200W, strain rpn10, stronger effect = lower value 1.03 | locus YIL066C, strain RNR3, stronger effect = lower value 1.01 | locus YIL073C, strain SPO22, stronger effect = lower value 1.12 | locus YIL125W, strain kgd1, stronger effect = lower value 1.02 | locus YIR030C, strain dcg1, stronger effect = lower value 1.04 | locus YJL092W, strain hpr5, stronger effect = lower value 0.998 | locus YJL095W, strain BCK1 (second series), stronger effect = lower value 0.987 | locus YJL095W, strain BCK1, stronger effect = lower value 1.02 and 0.981 | locus YJL115W, strain asf1, stronger effect = lower value 0.987 | locus YJL129C, strain trk1, stronger effect = lower value 0.994 | locus YJL134W, strain LCB3, stronger effect = lower value 1 | locus YJL154C, strain vps35, stronger effect = lower value 0.982 | locus YJL164C, strain tpk1, stronger effect = lower value 1.02 | locus YJL166W, strain qcr8, stronger effect = lower value 1.01 | locus YJL168C, strain set2, stronger effect = lower value 1.01 | locus YJL187C, strain SWE1 (second series), stronger effect = lower value 1 | locus YJL187C, strain SWE1, stronger effect = lower value 0.991 | locus YJR043C, strain POL32, stronger effect = lower value 1.01 | locus YJR066W, strain TOR1, stronger effect = lower value 0.925
